Where a name gives a salt, the structure may show the parent alone. Whole data set: some 1,000 compounds, median “cFRET/donor change relative to DMSO, normalised to beta-lapachone positive control (supercomplex I-IV assembly)” near 0.18, cut for the lowest 2% near -1. The sample as a whole holds a higher share of the lowest values than the screen did.
Tested on: C2C12 (NDUFB8-AcGFP / COX8A-DsRed-Monomer FRET reporter)
Test: cFRET/donor change relative to DMSO, normalised to beta-lapachone positive control (supercomplex I-IV assembly) (fraction of beta-lapachone effect); higher = more respiratory supercomplex assembly
Settings: 40 µM; 24 h
Experimental: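 Cells were treated with 40 uM compound for 24 h and imaged on an IN Cell Analyzer 6000. Corrected FRET was divided by donor signal (cFRET/donor) and measured in two replicate experiments. The score is (mean cFRET/donor of compound - mean DMSO) / (mean beta-lapachone 40 uM - mean DMSO). Compounds flagged for prominent cell death, abnormal morphology or decreased cell number were excluded.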

Row | Structure (SMILES) | cFRET/donor change
1 | CN1CCc2cc(Cl)c(O)cc2[C@@H](c2ccccc2)C1 | 0.549
2 | COc1ccc(CCNc2nc(N3CCc4cc(OC)c(OC)cc4C3)c3cc(OC)c(OC)cc3n2)cc1OC | 0.14
3 | Nc1nc(=O)c(Br)c(-c2ccccc2)[nH]1 [Bropirimine] | -0.0226
4 | COc1cc(OC)c(C=C2C(=O)Nc3ccccc32)c(OC)c1 | 0.382
5 | NCC=CC(=O)O (stereo in doubt) [cis-4-Aminocrotonic acid] | 0.532
6 | COc1cccc(OC)c1-c1cc(C(=O)NC2(C(=O)O)C3CC4CC(C3)CC2C4)nn1-c1ccc(C(=O)N(C)CCCN(C)C)cc1C(C)C (stereo not given) | 0.153
7 | O=C1NCCc2[nH]c(-c3ccncc3)cc21 | -0.0657
8 | O=c1ccc2c(OCCCCc3ccccc3)c3ccoc3cc2o1 [Psora-4] | 0.396
9 | Cc1cc(NC2CCCCC2)nc(-n2nc(C)cc2C)n1 | 0.569
10 | CCN(CC)CCOc1ccc(Nc2ncc3cc(-c4c(Cl)cccc4Cl)c(=O)n(C)c3n2)cc1 | -5.45
11 | CCCCc1ncc(/C=C(\Cc2cccs2)C(=O)O)n1Cc1ccc(C(=O)O)cc1 [Eprosartan mesylate] | -0.151
12 | CC(C)[N+]1(C)[C@@H]2CC[C@H]1C[C@@H](OC(=O)C(CO)c1ccccc1)C2 (stereo not given in full) [Ipratropium bromide] | 0.299
13 | CN(c1ccccc1CNc1nc(Nc2ccc3c(c2)CC(=O)N3)ncc1C(F)(F)F)S(C)(=O)=O | 0.036
14 | Cc1cn([C@H]2C[C@H](N=[N+]=[N-])[C@@H](CO)O2)c(=O)[nH]c1=O [3'-Azido-3'-deoxythymidine] | -0.184
15 | O=C1/C(=C/c2cccs2)CC/C1=C\c1cccs1 | 0.584
16 | N=C(N)NCCCCN [Agmatine sulfate] | 0.125
17 | C[C@H](CCC(=O)NCCS(=O)(=O)O)[C@H]1CC[C@H]2[C@@H]3[C@H](O)C[C@@H]4C[C@H](O)CC[C@]4(C)[C@H]3C[C@H](O)[C@]12C [Sodium Taurocholate hydrate] | 0.0638
18 | O=c1c(-c2ccc(O)cc2)coc2cc(O)ccc12 [Daidzein] | 0.201
19 | Cc1cc(Cl)ccc1OCCCC(=O)NO [Droxinostat] | 0.131
20 | O=C1c2ccccc2C(=O)c2c(NCCc3ccc(O)cc3)ccc(NCCc3ccc(O)cc3)c21 | -1.29
21 | Cc1ccc(O)c(N=Nc2ccccc2)n1 | 0.375
22 | NCC(O)c1ccc(O)c(O)c1 (racemic) [(±)-Norepinephrine (+)bitartrate] | -0.03
23 | CC[N+](CC)(CC)CCOc1ccc(/C=C/c2ccccc2)cc1 | 0.391
24 | O=C(Nc1cccnc1)N1CCC(Cc2cccc(Oc3ccc(C(F)(F)F)cn3)c2)CC1 [PF 3845 hydrate] | 0.494
25 | CCCCN(CC)c1nc(C)nc2c1c(C)cn2-c1c(C)cc(C)cc1C | 0.353
26 | C[C@]12C=CC(=O)C=C1CC[C@@H]1C2=CC[C@]2(C)[C@@H](C(=O)CN3CCN(c4cc(N5CCCC5)nc(N5CCCC5)n4)CC3)CC[C@@H]12 | -1.85
27 | Nc1ncnc2c1ncn2[C@@H]1O[C@H](COP(=O)(O)OP(=O)(O)OP(=O)(O)OP(=O)(O)OC[C@@H]2O[C@H](n3cnc4c(N)ncnc43)C(O)[C@@H]2O)[C@H](O)C1O (stereo not given in full) [P1,P4-Di(adenosine-5')tetraphosphate triammonium] | 0.0746

Row | Structure (SMILES) | cFRET/donor change
28 | CN(CCCOc1ccc(Cc2ccccc2)cc1)CCC(=O)O | 0.52
29 | Nc1nc2ccc(Cl)cc2n2c(-c3ccccc3)nnc12 | -1.23
30 | O=C1N=C(O)NC1(c1ccccc1)c1ccccc1 [Phenytoin sodium] | 0.149
31 | CO[C@H]1C[C@@H]2CC[C@@H](C)[C@@](O)(O2)C(=O)C(=O)N2CCCC[C@H]2C(=O)O[C@H]([C@H](C)C[C@@H]2CC[C@@H](OC(=O)C(C)(CO)CO)[C@H](OC)C2)CC(=O)[C@H](C)/C=C(\C)[C@@H](O)[C@@H](OC)C(=O)[C@H](C)C[C@H](C)/C=C/C=C/C=C/1C [Temsirolimus] | -0.55
32 | Cc1c(O)cccc1C(=O)N[C@@H](CSc1ccccc1)[C@H](O)CN1C[C@H]2CCCC[C@H]2C[C@H]1C(=O)NC(C)(C)C [Nelfinavir mesylate hydrate] | -0.54
33 | c1ccc(C(NCCNC(c2ccccc2)c2ccccc2)c2ccccc2)cc1 | 0.0957
34 | Cn1ccc2cc3c(cc21)CCN3C(=O)Nc1cccnc1 | -0.716
35 | Cc1cc2c(cc1Cl)N(C(=O)Nc1cccc3ncccc13)CC2 | -0.136
36 | CCOC(=O)[C@H](CCc1ccccc1)N[C@@H](C)C(=O)N1[C@H](C(=O)O)C[C@H]2CCCC[C@@H]21 [Trandolapril] | -0.23
37 | O=C(O)CCc1ccc(NCc2cccc(Oc3ccccc3)c2)cc1 | -0.4
38 | O=C(CCc1ccncc1)NNC(=O)N1Cc2ccccc2Oc2ccc(Cl)cc21 | 0.597
39 | CN(C)CCC(c1ccc(Br)cc1)c1ccccn1 (single isomer, unassigned; (+)) [(+)-Brompheniramine maleate] | 0.114
40 | CCOC(=O)[N-]c1c[n+](N2CCOCC2)no1 [Molsidomine] | 0.0144
41 | NCCCCN [Putrescine dihydrochloride] | 0.0353
42 | O=C(CCSCc1ccco1)NNC(=O)N1Cc2ccccc2Oc2ccc(Cl)cc21 | 0.36
43 | Cn1cnc([N+](=O)[O-])c1Sc1ncnc2[nH]cnc12 [Azathioprine] | 0.496
44 | Cc1ccc(S(=O)(=O)/C=C/C#N)cc1 | 0.324
45 | O=Nc1ccc2oc(=O)ccc2c1 [6-Nitroso-1,2-benzopyrone] | -1.07
46 | CN(C)c1nc(N)c(C(=O)NC(=N)N)nc1Cl [5-(N,N-Dimethyl)amiloride hydrochloride] | 0.174
47 | CC(C)(C=O)Cc1cc(C(C)(C)C)c(O)c(C(C)(C)C)c1 | 0.29
48 | N[C@@H](CCCC(=O)O)C(=O)O [L-2-aminoadipic acid] | -0.139
49 | Nc1ccn([C@@H]2O[C@H](CO)[C@@H](O)C2(F)F)c(=O)n1 [Gemcitabine hydrochloride] | 0.261
50 | CCc1ccc(/C=C2/SC(=S)NC2=O)cc1 | -1.41
51 | O=C1OC(=O)[C@H]2[C@@H]1[C@@H]1CC[C@H]2O1 [Norcantharidin] | 0.251
52 | Clc1ccc2c(c1)N=C(N1CCNCC1)c1ccccc1N2 [N-Desmethylclozapine] | 0.316
53 | CCOc1ncc(S(=O)(=O)N2CCN(CC)CC2)cc1-c1nc(=O)c2nn(CCOC)c(CC)c2[nH]1 [Gisadenafil besylate salt] | 0.0753
54 | COc1cc(NS(C)(=O)=O)ccc1Nc1c2ccccc2nc2ccccc12 [Amsacrine hydrochloride] | 0.257

Row | Structure (SMILES) | cFRET/donor change
55 | N[C@@H]1[C@H]2CN(c3nc4c(cc3F)c(=O)c(C(=O)O)cn4-c3ccc(F)cc3F)C[C@@H]12 [Trovafloxacin mesylate] | 0.3
56 | CNS(=O)(=O)CCc1ccc2[nH]cc(C3CCN(C)CC3)c2c1 [Naratriptan hydrochloride] | 0.347
57 | c1ccc(C2CN3CCSC3=N2)cc1 (single isomer, unassigned; (-)) [(-)-Tetramisole hydrochloride] | 0.472
58 | NS(=O)(=O)c1ccc(-n2nc(C(F)(F)F)cc2-c2ccc(Cl)cc2)cc1 | 0.219
59 | COc1ccc(C2(O)OC(=O)C(c3ccc4c(c3)OCO4)=C2Cc2cc(OC)c(OC)c(OC)c2)cc1 (stereo not given) | 0.173
60 | C[C@@H](c1ncncc1F)[C@](O)(Cn1cncn1)c1ccc(F)cc1F [Voriconazole] | 0.181
61 | O=c1cc(-c2ccccc2)oc2c(O)c(O)ccc12 [7,8-Dihydroxyflavone hydrate] | -0.0745
62 | Cc1cccc(C)c1NC(=O)C(C)N (stereo not given) [Tocainide hydrochloride] | 0.415
63 | CS(=O)(=O)c1cccc(CNc2nc(Nc3ccc4c(c3)CCC(=O)N4)ncc2C(F)(F)F)c1 | 2
64 | CC[C@@]1(O)C(=O)OCc2c1cc1n(c2=O)Cc2cc3c(CN(C)C)c(O)ccc3nc2-1 [Topotecan hydrochloride hydrate] | -3.92
65 | C[N+](C)(C)CCO.[Br-] [Choline bromide] | 0.313
66 | O=C(NOC[C@H](O)CO)c1ccc(F)c(F)c1Nc1ccc(I)cc1F | 0.21
67 | C=CC1=C(C)c2cc3[nH]c(cc4nc(cc5[nH]c(cc1n2)c(C)c5CCC(=O)O)C(CCC(=O)O)=C4C)c(C)c3C=C [Protoporphyrin IX disodium] | 3.12
68 | NC(C(=O)O)C(O)C(=O)O (racemic) [DL-threo-beta-hydroxyaspartic acid] | -0.112
69 | CCOC(=O)[C@@H](N)Cc1ccc(O)c(O)c1 [L-Dopa ethyl ester] | -0.101
70 | N=C(N)c1ccc(OCCCCCOc2ccc(C(=N)N)cc2)cc1 [Pentamidine isethionate] | 0.191
71 | CC(N)=NCCCC[C@H](N)C(=O)O [L-N6-(1-Iminoethyl)lysine hydrochloride] | -0.0938
72 | COc1ccc2c(c1)CC[C@@H]1[C@@H]2CC[C@]2(C)[C@@H](NCCCCCCN3C(=O)CCC3=O)CC[C@@H]12 | 0.325
73 | NC(N)=NCc1cccc(I)c1 [m-Iodobenzylguanidine hemisulfate] | -0.0455
74 | O=C(Nc1cc(C(F)(F)F)cc(C(F)(F)F)c1)Nc1c(Br)cc(Br)cc1-c1nn[nH]n1 | 1.37
75 | COCCOc1cc2ncnc(Cl)c2cc1OCCOC | 0.0633
76 | O=c1c(O)c(-c2ccc(O)cc2O)oc2cc(O)cc(O)c12 [Morin] | -3.25
77 | CCCCCCCCCCCCCCCCCCN(CCCCCCCCCCCCCCCCCC)CCCN(CCO)CCO [Avridine] | 0.401
78 | CC(N)(Cc1ccc(O)cc1)C(=O)O (racemic) [DL-alpha-Methyl-p-tyrosine] | -0.224
79 | CC(C)(NS(=O)(=O)c1ccc(Oc2ccc(F)cc2)cc1)C(=O)NO | 0.196
80 | COc1cc2nc(N3CCCN(C)CC3)nc(NC3CCN(Cc4ccccc4)CC3)c2cc1OC | 0.186
